The record followed here is PubChem BioAssay.

Values without a mark were called inactive. The source made the active and inactive calls.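 How the source made its calls, unless noted: active means compound that reduces growth-factor-driven endothelial tube area in a mixed cell culture, no cutoff stated; inactive means the rest.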

The first experiment is described as follows: inhibition of endothelial tube formation, primary screen, imaging, VEGF stimulated, CD31 staining, tube area, NPC library (AID 1117340). The following applies: VEGF-stimulated ADSC/ECFC co-culture, at 10 µM, hits give high values.
On to `CCC(=O)Nc1ccc(O)cc1`, for which the tube area decrease was 16%.

Consider `COC(=O)c1cc(S(C)(=O)=O)ccc1OC`, for which the tube area decrease is -4.1%.

As to `Cc1cccc(N(C)C(=S)Oc2ccc3c(c2)CCC3)c1`, the tube area decrease is -13.8%.

As to `Nc1c(N=Nc2ccc(-c3ccc(N=Nc4cc(S(=O)(=O)O)c5ccccc5c4N)cc3)cc2)cc(S(=O)(=O)O)c2ccccc12`, the tube area decrease was 16.8%.

As for `CCOC(=O)CN1CCCC1=O`, the tube area decrease was -17.2%.

Consider `COC(=O)[C@H]1[C@H]2C[C@@H]3c4[nH]c5cc(OC)ccc5c4CCN3C[C@H]2C[C@@H](OC(=O)COc2ccc(OC)cc2)[C@@H]1OC`, for which the tube area decrease was 9.6%.

For the compound `CCCCN(CCCC)C(C(N)=O)c1ccc(OC)cc1` (stereo not drawn), the tube area decrease was 6.6%.

As for `CN[C@@H]1[C@@H](O)[C@@H](O[C@@H]2[C@H](O)[C@H](O[C@H]3OC(CN)=CC[C@H]3N)[C@@H](N)C[C@H]2N)OCC1(C)O` (stereo partly drawn), the tube area decrease is 0.1%.

For `COc1ccc2c(c1)c(CC(=O)OC/C=C(\C)CC/C=C(\C)CCC=C(C)C)c(C)n2C(=O)c1ccc(Cl)cc1`, the tube area decrease is 5.1%.

Regarding `CCc1ccc(C(=O)C(C)CN2CCCCC2)cc1` (stereo not drawn), the tube area decrease was -30.1%.

Take `O=C(O)c1cc(O)c2c(c1)[O][Bi][O]2`: the tube area decrease is 11.1%.

`CCN(CC)CC(=O)Oc1ccc(NC(C)=O)cc1`: the tube area decrease was -10.3%.

In the case of `C/C=C/c1ccc(O)c(OC)c1`, the tube area decrease is -5.2%.

For `O=C(/C=C/c1ccc(O)c(O)c1)O[C@@H]1C[C@@](OC(=O)/C=C/c2ccc(O)c(O)c2)(C(=O)O)C[C@@H](O)[C@@H]1O`, the tube area decrease is 8.1%.

Consider `CCCc1c2oc(C(=O)O)cc(=O)c2cc2c(=O)cc(C(=O)O)n(CC)c12`, for which the tube area decrease is -19.4%.

For the compound `Nc1ccc(C(=O)N2CC3CC(CN(Cc4ccccc4)C3)C2)cc1`, the tube area decrease was -12.8%.

As to `Nc1ccc(S(=O)(=O)NCc2ccccc2)cc1`, the tube area decrease was -5.2%.

For `Cc1ccccc1C(=O)Nc1ccc(C(=O)N2CCCC(N(C)C)c3ccccc32)cc1` (stereo not drawn), the tube area decrease was 59.2% (active).

On to `CCCCCCCCCCCCCCCC[N+](C)(C)Cc1ccccc1`, for which the tube area decrease was 109% (active).

On to `O=C(CCCCCCCCC#CI)Oc1ccccc1`, for which the tube area decrease is 13%.

Consider `CCCCOC(=O)CCCCCCCCC(=O)OCCCC`, for which the tube area decrease is 3.7%.

For the compound `CCN1/C(=C/C=C/c2sc3ccccc3[n+]2CC)Sc2ccccc21`, the tube area decrease was -349%.

Regarding `CCN1CCCC1=O`, the tube area decrease was -19.9%.

Regarding `CO[C@@H]1[C@@H](O[C@@H]2O[C@H](C)[C@@H](O[C@H]3C[C@@](C)(O)[C@@H](O)[C@H](C)O3)[C@H](N(C)C)[C@H]2O)[C@@H](CC=O)C[C@@H](C)[C@@H](O[C@@H]2CC[C@H](N(C)C)[C@@H](C)O2)/C=C/C=C/C[C@@H](C)OC(=O)C[C@H]1OC(C)=O`, the tube area decrease was 3%.

In the case of `O=C1OC2(c3ccccc31)c1cc(Br)c(O)c(Br)c1Oc1c2cc(Br)c(O)c1Br`, the tube area decrease is -24.2%.

In the case of `CC(C)[C@H](N)C(=O)O`, the tube area decrease was -14.8%.

For `CCCCCC[C@@H](CCC)C(=O)O`, the tube area decrease is -29.5%.

Regarding `CC(=O)SCC(CC(=O)c1ccc(C)cc1)C(=O)O` (stereo not drawn), the tube area decrease was -18.7%.

`OC1(c2ccc(Cl)cc2)CCNCC1`: the tube area decrease was 7.8%.

Take `Oc1cc(O)cc(O)c1`: the tube area decrease was -14.9%.

With `CN(C)[C@@H]1C(=O)C(C(N)=O)=C(O)[C@@]2(O)C(=O)C3=C(O)c4c(O)cccc4C[C@H]3C[C@@H]12`, the tube area decrease is -5.9%.

`C#C[C@]1(O)CC[C@@H]2[C@@H]3CCC4=CCCC[C@@H]4[C@H]3C(=C)C[C@@]21CC`: the tube area decrease is 55.3% (active).

Consider `CCc1cc2cc(OC)c(OC)cc2c(Cc2ccccc2)n1`, for which the tube area decrease was 18.5%.

In the case of `O=C1Nc2ccccc2C1(c1ccc(O)cc1)c1ccc(O)cc1`, the tube area decrease is 16.2%.

As for `NC(=O)NS(=O)(=O)c1ccc(Cl)cc1`, the tube area decrease is -14.2%.

Take `O=Cc1ccc(O)c(O)c1O`: the tube area decrease is 3.3%.

On to `O=C(Nc1ccc(Cl)cc1)Nc1ccc(Cl)c(C(F)(F)F)c1`, for which the tube area decrease is 108% (active).

With `CCOC(=O)C(C#N)=C(c1ccccc1)c1ccccc1`, the tube area decrease was 2.6%.

As for `CCCCCOc1ccccc1/C(=C\SC)n1ccnc1`, the tube area decrease was 30.4%.

A short description of a further experiment: GLP1 release stimulators, primary, NCI-H716, NPC library (AID 1117341;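 active means compound raises GLP1 secretion from the human gut endocrine cells, with no numeric limit stated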; further: reference of the scale not given here). The following applies: NCI-H716 cells, at 10 µM, hits give high values.
As for `CCC(=O)Nc1ccc(O)cc1`, the GLP1 secretion stimulation was 4.4%.

On to `COC(=O)c1cc(S(C)(=O)=O)ccc1OC`, for which the GLP1 secretion stimulation was -1.3%.

`Cc1cccc(N(C)C(=S)Oc2ccc3c(c2)CCC3)c1`: the GLP1 secretion stimulation was -4.7%.

As for `Nc1c(N=Nc2ccc(-c3ccc(N=Nc4cc(S(=O)(=O)O)c5ccccc5c4N)cc3)cc2)cc(S(=O)(=O)O)c2ccccc12`, the GLP1 secretion stimulation was -1.7%.

As for `CCOC(=O)CN1CCCC1=O`, the GLP1 secretion stimulation is -1.8%.

As for `COC(=O)[C@H]1[C@H]2C[C@@H]3c4[nH]c5cc(OC)ccc5c4CCN3C[C@H]2C[C@@H](OC(=O)COc2ccc(OC)cc2)[C@@H]1OC`, the GLP1 secretion stimulation is 8.5%.

As for `CCCCN(CCCC)C(C(N)=O)c1ccc(OC)cc1` (stereo not drawn), the GLP1 secretion stimulation was 2.1%.

As to `CN[C@@H]1[C@@H](O)[C@@H](O[C@@H]2[C@H](O)[C@H](O[C@H]3OC(CN)=CC[C@H]3N)[C@@H](N)C[C@H]2N)OCC1(C)O` (stereo partly drawn), the GLP1 secretion stimulation is 2.9%.

Consider `COc1ccc2c(c1)c(CC(=O)OC/C=C(\C)CC/C=C(\C)CCC=C(C)C)c(C)n2C(=O)c1ccc(Cl)cc1`, for which the GLP1 secretion stimulation is -2.8%.

`CCc1ccc(C(=O)C(C)CN2CCCCC2)cc1` (stereo not drawn): the GLP1 secretion stimulation was -1.5%.

In the case of `O=C(O)c1cc(O)c2c(c1)[O][Bi][O]2`, the GLP1 secretion stimulation is -0.5%.

Regarding `CCN(CC)CC(=O)Oc1ccc(NC(C)=O)cc1`, the GLP1 secretion stimulation was -0.7%.

On to `C/C=C/c1ccc(O)c(OC)c1`, for which the GLP1 secretion stimulation is -3.8%.

Turning to `O=C(/C=C/c1ccc(O)c(O)c1)O[C@@H]1C[C@@](OC(=O)/C=C/c2ccc(O)c(O)c2)(C(=O)O)C[C@@H](O)[C@@H]1O`, the GLP1 secretion stimulation was 3.7%.

Turning to `CCCc1c2oc(C(=O)O)cc(=O)c2cc2c(=O)cc(C(=O)O)n(CC)c12`, the GLP1 secretion stimulation is -2.3%.

`Nc1ccc(C(=O)N2CC3CC(CN(Cc4ccccc4)C3)C2)cc1`: the GLP1 secretion stimulation is 1.7%.

Regarding `Nc1ccc(S(=O)(=O)NCc2ccccc2)cc1`, the GLP1 secretion stimulation was 0.6%.

In the case of `Cc1ccccc1C(=O)Nc1ccc(C(=O)N2CCCC(N(C)C)c3ccccc32)cc1` (stereo not drawn), the GLP1 secretion stimulation is 2.1%.

As to `CCCCCCCCCCCCCCCC[N+](C)(C)Cc1ccccc1`, the GLP1 secretion stimulation is -4.3%.

Consider `O=C(CCCCCCCCC#CI)Oc1ccccc1`, for which the GLP1 secretion stimulation was 0.3%.

In the case of `CCCCOC(=O)CCCCCCCCC(=O)OCCCC`, the GLP1 secretion stimulation is 1.9%.

Consider `CCN1/C(=C/C=C/c2sc3ccccc3[n+]2CC)Sc2ccccc21`, for which the GLP1 secretion stimulation is -2.9%.

`CCN1CCCC1=O`: the GLP1 secretion stimulation is 4.1%.

Regarding `CO[C@@H]1[C@@H](O[C@@H]2O[C@H](C)[C@@H](O[C@H]3C[C@@](C)(O)[C@@H](O)[C@H](C)O3)[C@H](N(C)C)[C@H]2O)[C@@H](CC=O)C[C@@H](C)[C@@H](O[C@@H]2CC[C@H](N(C)C)[C@@H](C)O2)/C=C/C=C/C[C@@H](C)OC(=O)C[C@H]1OC(C)=O`, the GLP1 secretion stimulation is 9.9%.

For `O=C1OC2(c3ccccc31)c1cc(Br)c(O)c(Br)c1Oc1c2cc(Br)c(O)c1Br`, the GLP1 secretion stimulation is 17.7%.

`CC(C)[C@H](N)C(=O)O`: the GLP1 secretion stimulation is -4.1%.

Take `CCCCCC[C@@H](CCC)C(=O)O`: the GLP1 secretion stimulation is 3.5%.

In the case of `CC(=O)SCC(CC(=O)c1ccc(C)cc1)C(=O)O` (stereo not drawn), the GLP1 secretion stimulation is 1.4%.

With `OC1(c2ccc(Cl)cc2)CCNCC1`, the GLP1 secretion stimulation is 1.3%.

With `Oc1cc(O)cc(O)c1`, the GLP1 secretion stimulation was -1.7%.

For the compound `CN(C)[C@@H]1C(=O)C(C(N)=O)=C(O)[C@@]2(O)C(=O)C3=C(O)c4c(O)cccc4C[C@H]3C[C@@H]12`, the GLP1 secretion stimulation was 18.7%.

`C#C[C@]1(O)CC[C@@H]2[C@@H]3CCC4=CCCC[C@@H]4[C@H]3C(=C)C[C@@]21CC`: the GLP1 secretion stimulation is -7.2%.

As for `CCc1cc2cc(OC)c(OC)cc2c(Cc2ccccc2)n1`, the GLP1 secretion stimulation is 3.6%.

Consider `O=C1Nc2ccccc2C1(c1ccc(O)cc1)c1ccc(O)cc1`, for which the GLP1 secretion stimulation was 5.4%.

Consider `NC(=O)NS(=O)(=O)c1ccc(Cl)cc1`, for which the GLP1 secretion stimulation is -1.2%.

Consider `O=Cc1ccc(O)c(O)c1O`, for which the GLP1 secretion stimulation is 3.4%.

Take `O=C(Nc1ccc(Cl)cc1)Nc1ccc(Cl)c(C(F)(F)F)c1`: the GLP1 secretion stimulation is -3.9%.

`CCOC(=O)C(C#N)=C(c1ccccc1)c1ccccc1`: the GLP1 secretion stimulation is -0.1%.

Turning to `CCCCCOc1ccccc1/C(=C\SC)n1ccnc1`, the GLP1 secretion stimulation is 3.8%.
